The results in this text go back to PubChem BioAssay (Tox21).

Inconclusive results are not listed. A number with no mark means an inactive call. Activity calls are given as the source filed them. Calls come from the whole dose curve.
% is set by controls: 0 for no effect and ±100 for the full control effect; potency is the fitted concentration of half-maximal effect.

The test can be described thus: p53 small molecule agonists, cell-based qHTS assay: qHTS cell viability counter screen (AID 1963581). Note: nearly all actives have a fitted effect of over 45% in size. The note with it: p53RE-bla HCT-116 viability, ATP luminescence, 16 h; series mostly up to 66 µM; activity change, negative = cytotoxicity: at the top concentration. An excerpt:
National Center for Advancing Translational Sciences [NCATS]
Division of Preclinical Innovation [DPI]
U.S. Environmental Protection Agency [EPA]
National Institutes of Environmental Health Sciences [NIEHS]
National Toxicology Program [NTP]
U.S. Food and Drug Administration [FDA]
p53, a tumor suppressor protein, is activated following cellular insult, including DNA damage and other cellular stresses. The activation of p53 regulates cell fate by inducing DNA repair, cell cycle arrest, apoptosis, or cellular senescence. The activation of p53, therefore, is a good indicator of DNA damage and other cellular stresses. The CellSensor p53RE-bla HCT-116 cell line (Invitrogen) contains a stably integrated beta-lactamase reporter gene under control of the p53 response elements. The activation of the reporter gene under culture conditions can be detected by fluorescence intensity. This cell line was used to screen the Tox21 compound library in a 1536-well plate format and to identify agonists that activate the p53 signaling pathway. The cytotoxicity of the Tox21 compound library against the p53 RE-bla HCT-116 cell line was tested in parallel by measuring the intra cellular ATP content in the same wells.
Tox21 Assay Protocol Summary:
The p53RE-bla cells were dispensed at 4,000 cells/5 ul/well in 1536-well black wall/clear bottom plates using a Multidrop dispenser. After the assay plates were incubated at a 37 C/5% CO2 incubator for 5 hours, 23 nL of compounds dissolved in DMSO, positive controls or DMSO only was transferred to the assay plate by a pin tool. The plates were incubated at 37 C for 16 hours. After 1 uL of LiveBLAzerTM B/G FRET substrate was added using a Flying Reagent Dispenser, the plates were incubated at room temperature for 2 hours, and fluorescence intensity was measured by an Envision plate reader. For cell viability readout that measures cytotoxicity, 4 ul/well of CellTiter-Glo reagent was added into the assay plates using a Flying Reagent Dispenser. After 30 min incubation at room temperature, the luminescence intensity in the plates was measured using a ViewLux plate reader.
A general note: Quantitative high-throughput screening tests each substance at several concentrations.
In the case of `CN(C)CCOCCO`, the “activity change, negative = cytotoxicity” value was 11.4%.

Regarding `COC(=O)CCS`, the “activity change, negative = cytotoxicity” value is 2.43%. The same measure, in the same setting: under `C[C@H](CCC(=O)O)[C@H]1CC[C@H]2[C@@H]3CC[C@@H]4C[C@H](O)CC[C@]4(C)[C@H]3C[C@H](O)[C@]12C` stands -30.5%; under `O=C(Cl)c1c(Cl)cccc1Cl`, -0.34%; under `CC/C(C)=N\O[Si](C)(O/N=C(\C)CC)O/N=C(\C)CC`, 2.47%.

In the case of `CCOC(=O)CC(=O)c1ccccc1`, the “activity change, negative = cytotoxicity” value is -7.2%. Turning to `N#CCCN(CCO)CCO`, the “activity change, negative = cytotoxicity” value is -13.6%. Consider `O=[N+]([O-])c1cccc(Cl)c1Cl`, for which the “activity change, negative = cytotoxicity” value is 5.47%. Regarding `CCCCCOC(=O)c1ccc(O)cc1`, the “activity change, negative = cytotoxicity” value is 20.2%.

For `O=C1N=C(O)CN1/N=C/c1ccc(-c2ccc([N+](=O)[O-])cc2)o1`, the Potency entry is “inactive”. On to `NCCc1cnc[nH]1`, for which the “activity change, negative = cytotoxicity” value was 6.99% [at 30.3 µM]. In the case of `N/C(=N\N=C\c1ccc(Cl)cc1)N/N=C/c1ccc(Cl)cc1`, the “activity change, negative = cytotoxicity” value is -13.4% [at 30.3 µM]. As for `CC1(C)[C@@H](OC(=O)CCC(=O)O)CC[C@]2(C)[C@H]3C(=O)C=C4[C@@H]5C[C@@](C)(C(=O)O)CC[C@]5(C)CC[C@@]4(C)[C@]3(C)CC[C@@H]12`, the “activity change, negative = cytotoxicity” value was -1.05% [at 30.3 µM]. On to `COC(C)(C)OC`, for which the “activity change, negative = cytotoxicity” value was 0.289%. Regarding `C=C(C)C(=O)OCCCCCCCCCC`, the “activity change, negative = cytotoxicity” value was -10.1%. As to `C=C(C)C(=O)OCCOC(=O)CC(C)=O`, the “activity change, negative = cytotoxicity” value was 1.39%. Still for that read-out and setting: under `Cc1ccc(NC(=O)c2ccc(CN3CCN(C)CC3)cc2)cc1Nc1nccc(-c2cccnc2)n1` stands 14.6% [at 30.3 µM]; under `Cc1nc2c([nH]1)c(=O)n(C)c(=O)n2Cc1ccco1`, -6% [at 30.3 µM]. As to `CC(C)CCCCCCOC(=O)C1CCCCC1C(=O)OCCCCCCC(C)C` (stereo not given), the “activity change, negative = cytotoxicity” value was 16%.

With `COc1cc([C@@H]2c3cc4c(cc3[C@@H](O[C@@H]3O[C@@H]5CO[C@@H](C)O[C@H]5[C@H](O)[C@H]3O)[C@H]3COC(=O)[C@H]23)OCO4)cc(OC)c1O`, the “activity change, negative = cytotoxicity” value was 3.86%. Take `C=C(C)C(=O)OCc1ccccc1`: the “activity change, negative = cytotoxicity” value was -12.6%.

As to `Cc1oc2c(NC(=O)c3c(Cl)cccc3Cl)cccc2c1C(C)(C)O`, the “activity change, negative = cytotoxicity” value was -8.28%.

With `Cc1cc(=O)oc2cc(N(C)C)ccc12`, the “activity change, negative = cytotoxicity” value was -18.4%. On the same count and under the same terms, under `O=c1cc(-c2ccccc2)oc2cc(O)cc(O)c12` stands 8.86%. Turning to `FC1(F)C(F)(F)C(F)(F)C2(F)C(F)(F)C(F)(F)C(F)(F)C(F)(F)C2(F)C1(F)F` (stereo not given), the “activity change, negative = cytotoxicity” value was 1.1% [at 30.3 µM]. On to `CCCCC[Si](OCC)(OCC)OCC`, for which the “activity change, negative = cytotoxicity” value was 17.8%. In the case of `CC(C)n1c(/C=C/[C@@H](O)C[C@@H](O)CC(=O)O)c(-c2ccc(F)cc2)c2ccccc21`, the Potency entry is “inactive”. `C/C=C/C=C/C=O`: the “activity change, negative = cytotoxicity” value is 9.32%. Take `CCCC(C)CC` (stereo not given): the “activity change, negative = cytotoxicity” value is -1.67%. In the case of `CN(C)Cc1cc(C(C)(C)C)c(O)c(C(C)(C)C)c1`, the “activity change, negative = cytotoxicity” value was -6.61%. As for `CCCn1cc[n+](C)c1C`, the “activity change, negative = cytotoxicity” value was -0.0244%.

As to `CC(C)CCCC(C)CC=O` (stereo not given), the “activity change, negative = cytotoxicity” value was -10.8%. With `FC(F)(Cl)C(F)(Cl)Cl`, the “activity change, negative = cytotoxicity” value is -2.75%. Take `[O-][N+](=Nc1ccccc1)c1ccccc1`: the “activity change, negative = cytotoxicity” value was 12.2%. Regarding `CC(C)COC(=O)COc1ccc(Cl)cc1Cl`, the “activity change, negative = cytotoxicity” value was -2.22%.

With `CC(=O)OC(C)C[N+](C)(C)C` (stereo not given), the “activity change, negative = cytotoxicity” value is -4.59% [at 30.3 µM]. Consider `CCCCCCCCCCCCCC[P+](CCCC)(CCCC)CCCC` (tested in a mixture with another compound), for which the Potency was 16.3 µM (active). Turning to `CC1=C(Br)C(=O)C(Br)=C/C1=C(/c1ccccc1S(=O)(=O)O)c1cc(Br)c(O)c(Br)c1C`, the “activity change, negative = cytotoxicity” value is -15.5% [at 30.3 µM]. With `COc1cccc2c1C(=O)c1c(O)c3c(c(O)c1C2=O)C[C@@](O)(C(=O)CO)C[C@@H]3O[C@H]1C[C@H](N)[C@H](O[C@@H]2CCCCO2)[C@H](C)O1`, the “activity change, negative = cytotoxicity” value was 3.06% [at 30.3 µM].

Turning to `CCc1cc(C2=C(C(=O)O)N(c3ccccc3C(F)(F)F)S(=O)(=O)c3ccccc32)cc2c1OCO2`, the “activity change, negative = cytotoxicity” value was -29.9%.
